# Laboratory results taken from PubChem BioAssay AID2551 (National Center for Advancing Translational Sciences (NCATS), 2010).
# Out of some 310,000 compounds screened, about 17,000 (5.5%) were called active. Inconclusive results (about 11%) are left out. For the sample, actives were picked, then their nearest neighbours and some compounds at random. Unmarked numbers belong to inactive results. The call rests on the fitted dose curve; in most records, active means well fitted inhibition curve with a large enough effect; inconclusive means small, poorly fitted or top-dose-only effect, or effect the other way; inactive means no such curve, though single readings can be large or run the other way.
# Molecular target: Nuclear receptor ROR-gamma (Mus musculus) (UniProt P51450)
# Sequence (P51450 whole entry, looked up): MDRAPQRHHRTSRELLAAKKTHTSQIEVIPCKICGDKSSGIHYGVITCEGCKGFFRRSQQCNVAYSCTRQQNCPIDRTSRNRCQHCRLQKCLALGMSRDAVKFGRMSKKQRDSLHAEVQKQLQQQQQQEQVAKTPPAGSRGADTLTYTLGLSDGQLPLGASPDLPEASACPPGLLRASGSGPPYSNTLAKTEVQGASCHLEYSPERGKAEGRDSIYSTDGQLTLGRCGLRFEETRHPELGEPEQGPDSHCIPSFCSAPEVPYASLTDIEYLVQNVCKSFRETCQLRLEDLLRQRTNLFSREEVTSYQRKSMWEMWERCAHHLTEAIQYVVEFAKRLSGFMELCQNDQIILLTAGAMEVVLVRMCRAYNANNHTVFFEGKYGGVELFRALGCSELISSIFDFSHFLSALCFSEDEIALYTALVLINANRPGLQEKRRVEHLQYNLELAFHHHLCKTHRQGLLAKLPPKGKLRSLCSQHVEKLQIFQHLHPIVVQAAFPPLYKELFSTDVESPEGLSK
# Assay: qHTS for inhibitors of ROR gamma transcriptional activity; further: nearly all actives have a fitted effect of over 60% in size
# Details: Drosophila S2 Gal4-RORgamma UAS-luciferase reporter, 20 h; series mostly up to 53.6 µM; activity change, negative = inhibition: at the top concentration
# Method in brief: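 Drosophila Schneider cells stably carrying a metallothionein-driven Gal4 DBD–ROR gamma fusion and a UAS-Photinus luciferase reporter were exposed to compound for 1 hr, then induced with copper sulfate (700 uM final) for 20 hr at ambient temperature before luminescence reading.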
# On the % scale 0 is the no-effect control and ±100 the full control effect; potency means the concentration at half of the fitted maximal effect.
SMILES,"activity change, negative = inhibition [%]",Potency
Cc1ccc(-n2c(C)cc(/C=N\NC(=O)CC(=O)NC(C)C)c2C)cc1,-24.7,–
Cn1sc(NC(=O)c2ccccc2)nc1=O,4.29,–
Cc1cc(Cl)ccc1NC(=S)NCCCN1CCCC1=O,-42.8,–
CC1=NN(C(=O)Cc2ccc(C)cc2)C(O)(c2cccnc2)C1 (centres undefined),–,8.91 µM (active)
COc1cc(OC)c(NC(=O)C2CCCN2C(=O)OCc2ccccc2)cc1Cl (centres undefined),-3.37,–
COCCNC(=O)c1ccc(Cn2c(SCC(=O)NCC3CCCO3)nc3ccc(Br)cc3c2=O)cc1 (centres undefined),5.53,–
CCOc1nc(NCCN2CCOCC2)nc(Nc2ccc(C)cc2)n1,2.46,–
O=C(Cc1ccccc1)Nc1ccc(NC(=O)c2cccnc2)cc1,28.3,–
Cc1ccc(NC(=O)CSCC(=O)NC2CCCCC2)cc1,-0.956,–
CN(C)C(=O)Cn1c(=O)n(S(=O)(=O)c2ccccc2)c2ccccc21,10.5,–
COc1cccc(CNC(=O)c2n[nH]c3ccccc23)c1,34.4,–
COc1cccc(-n2c(=S)[nH]c3c(oc4ccccc43)c2=O)c1,–,7.08 µM (active)
Nc1ccccc1Sc1ccc(C(F)(F)F)cc1[N+](=O)[O-],3.1,–
O=C1c2cccc3cc(Br)cc(c23)C(=O)N1Nc1ccccc1,-19.1,–
CCCN1C2CCCC1CC(NC(=O)NC13CC4CC(CC(C4)C1)C3)C2 (centres undefined),-25.4,–
O=C(NCc1ccc(F)cc1)C1CCN(C(=O)Nc2ccc(F)cc2)CC1,12.7,–
COc1cccc(NC(=O)CCc2nnc3ccc(N4CCC(C)CC4)nn23)c1,-0.897,–
CC(=O)NC(=S)NNC(=O)c1ccc(Br)cc1,–,12.6 µM (active)
Brc1ccccc1/C=N/Nc1nc2ccccc2o1,–,2.51 µM (active)
COc1cccc(/C=C/c2ccc3ccccc3n2)c1OC(C)=O,–,2 µM (active)
Cc1ccc(-c2c3c(=O)n(C)c(=O)n(C)c3cn2-c2ccccc2O)cc1,-11.2,–
O=C(CCNC(=O)c1ccc([N+](=O)[O-])cc1)Nc1ccccc1N1CCOCC1,-19.6,–
O=C(N/N=C/c1ccccn1)c1cccnc1,-45.9,–
CCOc1ccc(CCNC(=O)CCc2nnc3ccc(N4CCCC4)nn23)cc1OCC,1.07,–
CN(Cc1ccccc1)C(=O)CCc1ccccc1,25.2,–
Cc1nc2ccc(C(=O)N/N=C/c3ccc(O)cc3)cc2[nH]1,1.66,–
COCCn1c(=S)[nH]c2cc(C(=O)NCCc3ccc(OC)c(OC)c3)ccc2c1=O,-10.7,–

SMILES,"activity change, negative = inhibition [%]",Potency
Cc1nc(S(=O)(=O)c2ccc(Br)cc2)nc2c1CCC2,-1.07,–
O=C(/C=C/c1ccccc1)Nc1nnc(SCC(=O)c2ccc3ccccc3c2)s1,-1.4,–
CC(C)(C)C(=O)Cn1c(NCCO)nc2ccccc21,20.4,–
COc1ccc(CNC(=O)C2CCN(S(=O)(=O)c3ccc(SC)cc3)CC2)cc1,31.9,–
Cc1cc(/C=N/Nc2ccc([N+](=O)[O-])cn2)c(C)n1-c1cccc(C(=O)O)c1,18.9,–
Oc1ccc(-n2nnnc2SCc2c(F)cccc2Cl)cc1,-29.8,–
CCOC(=O)C1=C(c2ccccc2)NC(=S)NC1c1ccc(Cl)cc1 (centres undefined),–,7.94 µM (active)
N=C1C(c2nc3ccccc3s2)=C(O)CN1NC(=O)c1ccc([N+](=O)[O-])cc1,–,2.82 µM (active)
CCOC(=O)c1c(NC(=O)/C=C/c2ccco2)sc(C)c1C,-29.3,–
CC1CN(C(=S)Nc2ccc(Br)cc2Cl)CC(C)O1 (centres undefined),–,12.6 µM (active)
Cc1c(NC(=O)CSc2nnnn2-c2ccc(C(=O)O)cc2)c(=O)n(-c2ccccc2)n1C,-0.926,–
COc1ccc2nc(Nc3nc(-c4ccncc4)cs3)sc2c1,-43,–
CCn1c(-c2ccoc2C)n[nH]c1=S,–,11.2 µM (active)
CN(Cc1cccnc1)C(=O)c1cc(COc2ccc3ncccc3c2)on1,–,4.47 µM (active)
O=C(NCCOc1cccnc1)c1ccc(OC2CCN(Cc3ccccn3)CC2)cc1,-11.4,–
Cc1ccn2c(c1)nc(=O)c1cc(S(=O)(=O)N3CCC(C)CC3)ccc12,-1.5,–
c1cncc(-c2nc(N3CCNCC3)c3ccccc3n2)c1,14.8,–
C/C(=C\C(=O)c1ccc(Br)cc1)N1CCCCC1,-18.8,–
CC(=O)N1CCCc2cc(S(=O)(=O)N3CCCC(C(=O)N4CCN(c5cccc(Cl)c5)CC4)C3)ccc21 (centres undefined),–,5.62 µM (active)
O=[N+]([O-])c1cc(C(F)(F)F)ccc1NCCc1ccncc1,21.3,–
Cc1ccc(Cn2c(C)c3cnn(CC(=O)NCc4ccccn4)c(=O)c3c2C)cc1,-19.1,–
COc1ccc(-c2cc(C(=O)NCCCN3CCOCC3)no2)cc1,-20.5,–
Cc1ccc(C)c(OCc2cc(C(=O)N3CCN(c4cnccn4)CC3)no2)c1,15.6,–
Cn1c(Cc2cccs2)nnc1SCC(=O)Nc1ccccc1,1.98,–
O=C(c1ccco1)N1CCN(C(=O)c2cc(-c3ccccc3F)no2)CC1,28.9,–
CCOc1ccc(-c2nnc(-c3ccco3)o2)cc1,–,15.8 µM (active)
O=C(NCc1cccs1)c1ccc(CS(=O)Cc2ccccc2Cl)o1 (centres undefined),42.8,–
